The values that follow come from the supplement of paper PMC4166925.

± gives the standard deviation of the averaged measurements. In all, about 33,000 sequences were measured (“E-score (dimensionless, -0.5 to 0.5)”: median about -0.049, highest 2% from about 0.37 on). The list comes from a sample in which the highest values are over-represented; it also holds similar and randomly drawn sequences.

The test system of the assay is T1, PmTbr T-box DNA-binding domain (GST fusion).
T1 sequence: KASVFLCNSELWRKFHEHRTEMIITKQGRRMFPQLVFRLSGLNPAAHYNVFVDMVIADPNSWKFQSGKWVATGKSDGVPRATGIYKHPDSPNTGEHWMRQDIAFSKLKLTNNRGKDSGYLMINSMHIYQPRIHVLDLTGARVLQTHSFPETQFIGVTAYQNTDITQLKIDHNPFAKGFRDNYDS
In words: PBM E-score of 8-mer (E-score (dimensionless, -0.5 to 0.5)); Tbr is Tbrain of the sea star Patiria miniata (Pm) or the sea urchin Strongylocentrotus purpuratus (Sp); higher = stronger binding preference. The note with it: the construct has about 5 more residues each side. Summed up: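 Primer extension turned Universal Agilent oligonucleotide arrays double-stranded. They were incubated with 200 nM protein in PBS (pH 7.5); the protein was a GST-fused Tbr T-box DNA-binding domain expressed in BL21 E. coli at 20 °C and purified on glutathione. Every ungapped 8-mer was scored from the scanned, quantified probe intensities, and the Universal PBM Analysis Suite gave each an enrichment E-score averaged over duplicate arrays.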
Turning to AGGCGACA, the “PBM E-score of 8-mer” value turned out to be 0.3974 ± 0.0038.

Turning to ATGTCACG, the “PBM E-score of 8-mer” value was 0.262 ± 0.012.

Take CCACTTCA: the “PBM E-score of 8-mer” value is 0.13 ± 0.034.

With GGTGTCCA, the “PBM E-score of 8-mer” value turned out to be 0.294 ± 0.021.

Regarding CAAGGTGA, the “PBM E-score of 8-mer” value is 0.406 ± 0.0091.

For AGTGTTAC, the “PBM E-score of 8-mer” value was 0.3946 ± 0.0021.

Regarding AAGGTTTG, the “PBM E-score of 8-mer” value worked out at -0.16 ± 0.015.

As for ACAACAAT, the “PBM E-score of 8-mer” value was 0.109 ± 0.024.

Take ACCGACTC: the “PBM E-score of 8-mer” value was -0.012 ± 0.041.

For AACCTCAC, the “PBM E-score of 8-mer” value amounted to 0.219 ± 0.015.

For the sequence CAGAACCA, the “PBM E-score of 8-mer” value was -0.232 ± 0.018.

With ATGAGCAC, the “PBM E-score of 8-mer” value is -0.247 ± 0.061.

Consider TGATCACA, for which the “PBM E-score of 8-mer” value was 0.20944 ± 9.2e-05.

Turning to CCCTCTCG, the “PBM E-score of 8-mer” value is 0.0695 ± 0.027.

Turning to ACTCCACC, the “PBM E-score of 8-mer” value was -0.0966 ± 0.022.

On to GCGTGACA, for which the “PBM E-score of 8-mer” value was 0.365 ± 0.0062.

As to AATGTTCC, the “PBM E-score of 8-mer” value was -0.191 ± 0.0029.

Turning to GGCTAAAA, the “PBM E-score of 8-mer” value came out at -0.22 ± 0.064.

Turning to CGGTAAAG, the “PBM E-score of 8-mer” value came to -0.102 ± 0.037.

AGTTGACA: the “PBM E-score of 8-mer” value is 0.407 ± 0.008.

Take GAGGTGTA: the “PBM E-score of 8-mer” value stood at 0.44018 ± 0.00028.

In the case of AACCTTGC, the “PBM E-score of 8-mer” value came out at 0.060455 ± 2.1e-05.

On to CGTGTCAA, for which the “PBM E-score of 8-mer” value is 0.4335 ± 0.00096.

For ACACTTGG, the “PBM E-score of 8-mer” value is 0.395 ± 0.0073.

GGCGCGCA: the “PBM E-score of 8-mer” value came to 0.0945 ± 0.0047.

As to CGCCTGTC, the “PBM E-score of 8-mer” value is 0.303 ± 0.026.

With AACACGGC, the “PBM E-score of 8-mer” value came to 0.162 ± 0.017.

In the case of AAATGGGC, the “PBM E-score of 8-mer” value was 0.0759 ± 0.0097.

As to ATTATCAC, the “PBM E-score of 8-mer” value came out at 0.38 ± 0.053.

In the case of GATCACAA, the “PBM E-score of 8-mer” value is 0.163 ± 0.045.

For ACTCACCA, the “PBM E-score of 8-mer” value is -0.0425 ± 0.12.

Turning to GCGGGTTA, the “PBM E-score of 8-mer” value amounted to 0.0385 ± 0.009.

For the sequence TGCTCCAA, the “PBM E-score of 8-mer” value was -0.162 ± 0.04.

Take GCTTGTGA: the “PBM E-score of 8-mer” value is 0.187 ± 0.0082.

On to ACACCCCC, for which the “PBM E-score of 8-mer” value amounted to 0.379 ± 0.017.

Consider ATATCACC, for which the “PBM E-score of 8-mer” value turned out to be 0.364 ± 0.013.

CGGTGTGA: the “PBM E-score of 8-mer” value came to 0.451 ± 0.0064.

Consider ACGTGTTA, for which the “PBM E-score of 8-mer” value was determined as 0.442 ± 0.015.

GACCTTGA: the “PBM E-score of 8-mer” value turned out to be -0.166 ± 0.025.

Regarding TAGGGCCA, the “PBM E-score of 8-mer” value was -0.155 ± 0.032.

Consider GGACACCA, for which the “PBM E-score of 8-mer” value was 0.0777 ± 0.029.

For CCAGGTCC, the “PBM E-score of 8-mer” value was -0.114 ± 0.039.

For the sequence GATGGCCC, the “PBM E-score of 8-mer” value was -0.138 ± 0.0089.

For the sequence CCTTGTAA, the “PBM E-score of 8-mer” value is -0.0975 ± 0.037.

Turning to ATGTCAGA, the “PBM E-score of 8-mer” value stood at -0.162 ± 0.069.

As for ATAGGCCC, the “PBM E-score of 8-mer” value is -0.141 ± 0.098.

Consider AAGGTTAC, for which the “PBM E-score of 8-mer” value came to -0.145 ± 0.017.

Turning to CAGTGTGG, the “PBM E-score of 8-mer” value was 0.249 ± 0.013.

On to AACACCCA, for which the “PBM E-score of 8-mer” value is 0.348 ± 0.029.

As to GCACCCCA, the “PBM E-score of 8-mer” value was 0.242 ± 0.0042.

In the case of GTGTTAAC, the “PBM E-score of 8-mer” value worked out at 0.438 ± 0.017.

Turning to CCGCGCGA, the “PBM E-score of 8-mer” value is 0.226 ± 0.0095.

For AGTGAGAC, the “PBM E-score of 8-mer” value is 0.251 ± 0.023.

Regarding CGCGAAAA, the “PBM E-score of 8-mer” value is 0.359 ± 0.019.

On to AGCACCTA, for which the “PBM E-score of 8-mer” value is 0.435 ± 0.00088.

Regarding CCGATCCG, the “PBM E-score of 8-mer” value was determined as -0.094 ± 0.017.

With CCACCCCC, the “PBM E-score of 8-mer” value came out at 0.00912 ± 0.024.

With ATTGACAG, the “PBM E-score of 8-mer” value amounted to 0.15 ± 0.052.

In the case of ATCACCAC, the “PBM E-score of 8-mer” value worked out at 0.15 ± 0.0054.

CTCAAGAG: the “PBM E-score of 8-mer” value was 0.00045 ± 0.0019.

On to ATCAGGTC, for which the “PBM E-score of 8-mer” value is -0.169 ± 0.12.

For TTCGCGAA, the “PBM E-score of 8-mer” value worked out at 0.3702 ± 0.0034.

On to CTAGGATC, for which the “PBM E-score of 8-mer” value is -0.255 ± 0.018.

For ACACTACG, the “PBM E-score of 8-mer” value is 0.283 ± 0.0065.

Consider CGCGAACG, for which the “PBM E-score of 8-mer” value is 0.375 ± 0.017.

Regarding ACAGAGGC, the “PBM E-score of 8-mer” value is 0.0769 ± 0.02.

For AGCCACGG, the “PBM E-score of 8-mer” value was -0.119 ± 0.013.

As for AATCTTTA, the “PBM E-score of 8-mer” value is -0.0517 ± 0.059.

In the case of CGCGTCAA, the “PBM E-score of 8-mer” value was determined as 0.308 ± 0.0074.

On to AGAGGGTG, for which the “PBM E-score of 8-mer” value turned out to be 0.383 ± 0.011.

As for CACACACA, the “PBM E-score of 8-mer” value was 0.303 ± 0.0096.

For the sequence CACGGTCG, the “PBM E-score of 8-mer” value was 0.0491 ± 0.014.

Regarding CCTGGAAA, the “PBM E-score of 8-mer” value was -0.133 ± 0.014.

In the case of GTCCAACA, the “PBM E-score of 8-mer” value is 0.198 ± 0.045.

Take ATGGCACG: the “PBM E-score of 8-mer” value came to 0.189 ± 0.041.

Regarding CCGCATAG, the “PBM E-score of 8-mer” value amounted to -0.047 ± 0.042.

For the sequence GTCACAGA, the “PBM E-score of 8-mer” value was 0.0466 ± 0.051.

In the case of CTTAACAC, the “PBM E-score of 8-mer” value came out at 0.434 ± 0.013.

CTTGTCGC: the “PBM E-score of 8-mer” value was 0.277 ± 0.012.

For TCTGCGAA, the “PBM E-score of 8-mer” value is 0.201 ± 0.038.

For CACGTTGG, the “PBM E-score of 8-mer” value is 0.261 ± 0.0042.

In the case of CTTTCGCC, the “PBM E-score of 8-mer” value turned out to be -0.0672 ± 0.025.

With CCGCAGGC, the “PBM E-score of 8-mer” value came to 0.000335 ± 0.0022.

Take ATACTTCC: the “PBM E-score of 8-mer” value is 0.0697 ± 0.018.

Take AGGGCCTC: the “PBM E-score of 8-mer” value worked out at -0.399 ± 0.0047.

For AACCTAAG, the “PBM E-score of 8-mer” value is -0.12 ± 0.084.

Consider GACCTTGC, for which the “PBM E-score of 8-mer” value stood at -0.145 ± 0.021.
